Records with an inconclusive call do not appear. A call without a number means that no potency is given here. Calls of active or inactive are those of the source. Unless noted, calls come from the whole dose curve; as a rule, active = well fitted curve in the direction sought with a large enough effect in the repeat runs; inconclusive = weak or mixed curves; inactive = no such curve, though single readings can be large; an effect the other way counts as inactive or inconclusive.
Assays:
[1] = qHTS assay to identify small molecule antagonists of the glucocorticoid receptor (GR) signaling pathway - cell viability counter screen (AID 720693); note: nearly all actives have a fitted effect of over 55% in size; note: potency is the fitted concentration of half-maximal effect
[2] = qHTS assay for identifying genotoxic compounds that show differential cytotoxicity against isogenic chicken DT40 cell lines with known DNA damage response pathways - wild type cell line (AID 743012); note: nearly all actives have a fitted effect of over 60% in size; note: potency is the fitted concentration of half-maximal effect
Summary of the method: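 CellTiter-Glo luminescence readout of viability in wild type DT40 cells after 40 h compound exposure at 37 C/5% CO2; 300 cells/well; reagent incubated 30 min at room temperature before reading.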

[3] = qHTS assay for identifying genotoxic compounds that show differential cytotoxicity against isogenic chicken DT40 cell lines with known DNA damage response pathways - Rad54/Ku70 mutant cell line (AID 743015); note: nearly all actives have a fitted effect of over 60% in size; note: potency is the fitted concentration of half-maximal effect
[4] = qHTS assay to identify small molecule antagonists of the androgen receptor (AR) signaling pathway - cell viability counter screen (AID 743033; note: nearly all actives have a fitted effect of over 45% in size; note: potency is the fitted concentration of half-maximal effect)
[5] = molecular target: Androgen receptor (Homo sapiens) (UniProt P10275); experiment: qHTS assay to identify small molecule antagonists of the androgen receptor (AR) signaling pathway (AID 743035; active = well fitted inhibition curve with a large enough effect in the signal ratio in the repeat runs, not every such curve was filed as active; the % refers to the signal ratio; note: potency is the fitted concentration of half-maximal effect)
Androgen receptor (Homo sapiens), sequence (P10275 whole entry, looked up): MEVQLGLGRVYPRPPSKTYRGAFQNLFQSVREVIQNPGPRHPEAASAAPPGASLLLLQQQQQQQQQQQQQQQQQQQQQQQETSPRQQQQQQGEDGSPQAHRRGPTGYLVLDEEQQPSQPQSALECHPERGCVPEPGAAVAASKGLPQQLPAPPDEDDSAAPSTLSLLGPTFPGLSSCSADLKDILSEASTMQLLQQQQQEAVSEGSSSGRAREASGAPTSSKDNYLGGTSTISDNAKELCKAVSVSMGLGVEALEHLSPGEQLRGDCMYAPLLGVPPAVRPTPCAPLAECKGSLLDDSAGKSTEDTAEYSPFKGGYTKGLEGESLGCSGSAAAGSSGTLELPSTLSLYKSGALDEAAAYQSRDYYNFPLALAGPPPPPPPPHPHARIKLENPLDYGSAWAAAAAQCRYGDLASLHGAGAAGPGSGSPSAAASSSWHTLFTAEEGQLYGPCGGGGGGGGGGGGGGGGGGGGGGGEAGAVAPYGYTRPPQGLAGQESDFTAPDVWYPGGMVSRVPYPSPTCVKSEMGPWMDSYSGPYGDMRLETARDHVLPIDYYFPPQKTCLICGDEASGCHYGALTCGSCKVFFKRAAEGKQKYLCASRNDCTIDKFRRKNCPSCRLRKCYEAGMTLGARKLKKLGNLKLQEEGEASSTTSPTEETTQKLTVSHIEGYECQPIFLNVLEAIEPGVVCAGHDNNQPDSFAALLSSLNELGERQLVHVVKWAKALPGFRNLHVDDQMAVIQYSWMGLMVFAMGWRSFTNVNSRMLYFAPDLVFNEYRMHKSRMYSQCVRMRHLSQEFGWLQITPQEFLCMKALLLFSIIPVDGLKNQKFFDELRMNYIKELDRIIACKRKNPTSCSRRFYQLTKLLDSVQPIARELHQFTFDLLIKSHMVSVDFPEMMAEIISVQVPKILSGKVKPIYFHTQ
Summary of the method: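 AR-bla HEK293 reporter cells; 4 h settle at 37C/5% CO2; compound + R1881 agonist, 16 h at 37C; LiveBLAzer B/G FRET substrate 2 h RT; fluorescence intensity read. qHTS format.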

[6] = molecular target: Androgen receptor (Homo sapiens) (UniProt P10275); experiment: qHTS assay to identify small molecule agonists of the androgen receptor (AR) signaling pathway (AID 743036; active = well fitted activation curve with a large enough effect in the signal ratio in the repeat runs, with a control signal flat, not every such curve was filed as active; the % refers to the signal ratio)
Summary of the method: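 Screening used 2,000 AR-bla HEK293 cells per well, treated 16 h at 37C with test compounds in DMSO alongside positive and DMSO-only controls; beta-lactamase activity was then read by LiveBLAzer B/G FRET fluorescence after 2 h at room temperature.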

[7] = molecular target: Androgen receptor (Homo sapiens) (UniProt P10275); experiment: qHTS assay to identify small molecule agonists of the androgen receptor (AR) signaling pathway using the MDA cell line (AID 743040; note: nearly all actives have a fitted effect of over 20% in size; note: potency is the fitted concentration of half-maximal effect)
Summary of the method: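 Agonist activity is measured as luciferase luminescence in human MDA-kb2 cells whose MMTV reporter responds to both AR and GR. Compounds in DMSO incubate 16 h at 37C, 0% CO2, and ONE-Glo is read after 30 min.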

[8] = qHTS assay to identify small molecule antagonists of the androgen receptor (AR) signaling pathway using the MDA cell line - cell viability counter screen (AID 743041; note: nearly all actives have a fitted effect of over 45% in size)
Summary of the method: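 qHTS viability read-out; MDA-kb2 AR-luc; R1881-stimulated; 16 h exposure at 37C, 0% CO2; CellTiter-Fluor, 30 min; fluorescence intensity.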

[9] = molecular target: Androgen receptor (Homo sapiens) (UniProt P10275); experiment: qHTS assay to identify small molecule antagonists of the androgen receptor (AR) signaling pathway using the MDA cell line (AID 743042; note: nearly all actives have a fitted effect of over 55% in size; note: potency is the fitted concentration of half-maximal effect)
Summary of the method: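 MDA-kb2 cells (human breast carcinoma, stably carrying an MMTV-luciferase reporter responsive to AR and GR) were plated at 3,000 cells/well and preincubated 5 hr at 37C, then given compound plus R1881 agonist for 16 h. ONE-Glo luminescence was read.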

[10] = qHTS assay for identifying genotoxic compounds that show differential cytotoxicity against isogenic chicken DT40 cell lines with known DNA damage response pathways - Rev3 mutant cell line (AID 743014); note: nearly all actives have a fitted effect of over 55% in size

Structure (SMILES)	Potency [1]	Potency [2]	Potency [3]	Potency [4]	Potency [5]	Potency [6]	Potency [7]	Potency [8]	Potency [9]	Potency [10]
C=CC1=C(C(=O)O)N2C(=O)[C@@H](NC(=O)/C(=N\O)c3csc(N)n3)[C@H]2SC1 (stereo in doubt)	inactive	inactive	inactive	inactive	inactive	inactive	inactive	inactive	inactive	
O=C(O)COc1ccccc1/C=N/NC(=O)c1ccncc1	inactive	inactive	inactive	inactive	inactive	inactive	inactive	inactive	inactive	
CCN(CC)CCNC(=O)c1ccc(NS(C)(=O)=O)cc1	inactive	inactive	inactive	inactive				inactive		
c1ccc(-c2ccc(C(c3ccccc3)n3ccnc3)cc2)cc1 (centres undefined)	inactive	10.6 µM (active)	11.9 µM (active)	inactive				inactive		
CC(C)C[C@@H](NC(=O)[C@@H](O)[C@H](N)Cc1ccccc1)C(=O)O	inactive	inactive	inactive	inactive				inactive		
C=CC1=C(C(=O)O)N2C(=O)[C@@H](NC(=O)/C(=N/OCC(=O)O)c3csc(N)n3)[C@H]2SC1 (stereo in doubt)	inactive	inactive	inactive	inactive				inactive		
CCCCCCOC(=O)c1cccnc1	inactive	inactive	inactive	inactive				inactive		
Cc1c(O)c(=O)ccn1C	inactive	inactive	inactive	inactive				inactive		
Cc1cc(F)ccc1-c1cc(N2CC[C@@H](O)[C@H]2CO)ncc1N(C)C(=O)C(C)(C)c1cc(C(F)(F)F)cc(C(F)(F)F)c1	17.1 µM (active)	12 µM (active)	10.7 µM (active)	30.4 µM (active)	15.3 µM (active)		inactive		33.8 µM (active)	
CC(C)(S)C(=O)N[C@@H](CS)C(=O)O	inactive	inactive	inactive	inactive				inactive		
CCN1CCCC1CNC(=O)c1cc(S(=O)(=O)CC)ccc1OC (centres undefined)	inactive	inactive	inactive	inactive	inactive	inactive	inactive	inactive	inactive	
Cc1ccc2nc(-c3ccc(N)cc3)sc2c1S(=O)(=O)O	inactive		26.9 µM (active)	inactive				inactive	inactive	inactive
C[S+](C)CCC(N)C(=O)O (centres undefined)	inactive	inactive	inactive					inactive		
O=C(O)c1cc(=O)c2c3nc4ccccc4oc-3cc(=O)c2[nH]1	inactive			inactive						inactive
CC(=O)OCC(=O)[C@@]1(O)CC[C@H]2[C@@H]3C[C@H](C)C4=CC(=O)C=C[C@]4(C)[C@H]3[C@@H](O)C[C@@]21C	inactive	inactive		inactive				inactive		
CCOc1cc(CC(=O)N[C@@H](CC(C)C)c2ccccc2N2CCCCC2)ccc1C(=O)O	inactive	inactive	inactive		inactive	inactive	11.4 µM (active)	inactive	inactive	
COc1ccc(/C=C/C(=O)Nc2ccccc2C(=O)O)cc1OC	inactive	inactive		inactive			inactive	inactive	inactive	
C=CC[N+]1([C@H]2C[C@H]3[C@@H]4CC[C@H]5C[C@H](O)[C@@H](N6CCOCC6)C[C@]5(C)[C@H]4CC[C@]3(C)[C@H]2OC(C)=O)CCCC1	inactive		inactive	inactive				inactive		inactive
c1ccc2c(c1)OCC(CN1CCCCC1)O2 (centres undefined)	inactive	inactive		inactive	inactive		inactive	inactive	inactive	
COC(=O)C(CN)c1c[nH]c2ccc(OC)cc12 (centres undefined)	inactive	inactive	inactive					inactive		
CO/N=C(\C(=O)N[C@@H]1C(=O)N2C(C(=O)O)=C(CSc3nc(C)c(CC(=O)O)s3)CS[C@H]12)c1csc(N)n1	inactive	inactive	inactive	inactive				inactive		
CC/C=C\C/C=C\C/C=C\C/C=C\C/C=C\C/C=C\CCC(=O)O	inactive	26.6 µM (active)		inactive				inactive		
O=C1CCC/C=C\CCCCCCCCCC1	inactive	inactive						inactive		
NC(=O)[C@@H]1C[C@]2(NC(=O)NC2=O)c2cc(F)ccc2O1	inactive	inactive	inactive					inactive		
NC(=O)C1c2ccccc2CCc2ccccc21	inactive		inactive	inactive		inactive	inactive	inactive	inactive	

— PubChem BioAssay (Tox21)
